Source: PubChem BioAssay (NCI)
Several values for one entry are separate records, joined by “and”; a condition that tells them apart may be missing. Equal entries are not always repeated. This is part of a sample that, as a whole, favours compounds with a hit. Of some 83,000 tested, about 20% had one in any assay.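 For each line, cells grew in 96-well plates with the test compound present at a single concentration for 48 hours.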 Activity calls are given as the source filed them. The calls were made as follows: active = growth percent below 10; inactive = the rest.

tested on: MDA-MB-468 breast; experiment: NCI-60 one-dose screen, 48 h (100 = growth as untreated, 0 = no growth, -100 = all killed); settings: 10 µM unless noted

SMILES | growth
Cn1cc(-c2ccc3ncc(-c4ccc(CC(=O)Nc5cc(C(C)(C)C)no5)cc4)nc3c2)cn1 | 48.9% (inactive)
CCOc1cccc(/C=N/NC(=O)c2ccc(Nc3ccnc(C(F)(F)F)c3)cc2)c1O | -20.9% (active)
O=C1c2ccccc2CN1c1ccccc1 | 101% (inactive)
COc1ccc(-c2nc3cc(Cl)c(Cl)cc3n2CC(=O)N=Nc2c(O)[nH]c3ccc(Br)cc23)cc1 | -71% (active)
C=C1C(=O)O[C@H]2[C@H]1CC/C(COC(=O)NCCc1ccc(OC)c(OC)c1)=C\CC[C@@]1(C)O[C@@H]21 | 16.9% (inactive)
CC/C(=C(/c1ccc(Cl)cc1)c1ccc(OCCN2CCCC2)cc1)c1ccc(OC)cc1 | 46.5% (inactive)
COc1ccc(/C=C2/SC(=S)NC2=O)c(OC)c1OC | 65.4% (inactive)
CCOC(=O)c1c(NCC(=O)Nc2ccc(Br)cc2)sc2c1CCCC2 | 7.05% (active)
Oc1ccc(CNNc2ccnc3c(O)cccc23)c2cccnc12 | 64.3% (inactive)
CC1=CC(=NC(=O)CBr)C=C/C1=N\S(=O)(=O)c1ccccc1 | 66% (inactive)
COc1cc(OCc2cccc(-c3ccccc3)c2C)cc(OC)c1CN1CCCCC1C(=O)NCCOCCOCCN (stereo not given) | 30% (inactive)
O=C1c2ccccc2C(=O)c2cc(Cn3c[n+](Cc4ccc5ccccc5c4)c4ccccc43)ccc21 | -27.6% (active)
CC(CCc1ccc(Cl)c(Cl)c1)NCc1ccc(C(C)(C)C)cc1 (stereo not given) | 30.8% (inactive)
CCN1CCN(C(=O)[C@]23CC[C@@H](C)[C@H](C)[C@@H]2C2=CC[C@@H]4[C@@]5(C)CCC(=O)C(C)(C)[C@@H]5CC[C@@]4(C)[C@]2(C)CC3)CC1 | -7.11% (active)
ClC(Cl)c1nc(-c2ccccc2)n2nc(-c3ccccc3)cc2n1 | -52.3% (active)
CCOCC(O)(c1ccc(Cl)cc1)c1ccc(Cl)cc1 | 102% (inactive)
CNc1sc(S(=O)(=O)NC)nc1S(=O)(=O)c1ccc(C)cc1 | 86.3% (inactive)
N#Cc1c(-c2ccc(C(F)(F)F)cc2)c(F)c(NCCC2CCC(O)C2)n2c1nc1ccccc12 (stereo not given) | 64.2% (inactive)
COc1ccc(/C=N/NC(=O)Cn2c(-c3ccc(S(C)(=O)=O)cc3)nc3ccccc32)cc1 | 98.3% (inactive)
CC/C=C\C/C=C\C[C@H](O)C/C=C1/C(=O)C=C[C@H]1C/C=C\CCC(=O)OC | 28.3% [8.25 µM] (inactive)

SMILES | growth
O=C1C(Cl)=C(Nc2ccccc2)C(=O)c2ccccc21 | -77.8% (active)
O=C(CSc1nc2ccc([N+](=O)[O-])cc2[nH]1)Nc1ccc(Br)cc1 | 14.1% (inactive)
COc1cc2c(cc1-c1c(C)noc1C)ncc1nc(C3CCCCC3)n([C@H](C)COC(F)F)c12 | 38.5% (inactive)
O=C1/C(=C/c2ccccc2[N+](=O)[O-])Cc2ccccc21 | -46.2% (active) and -17.9% (active)
COc1ccc(-c2nn(-c3ccc(S(C)(=O)=O)cc3)cc2/C=N/O)cc1 | 117% (inactive)
CC(C)(C)OC(=O)N1CCc2c(sc3ncnc(N/N=C/c4ccccc4Br)c23)C1 | 71.5% (inactive)
CCCCN1C(=O)/C(=c2\sc3n(c2=O)C2C(NN=3)N(CC)C(=O)N2CC)c2ccccc21 (stereo not given) | 1.69% (active)
Cc1ccccc1NC(=O)CN(C)C | 107% (inactive)
O=C(NNC(=O)c1ccc(NC(=O)c2ccccn2)cc1)Nc1ccc2ccccc2c1 | 119% (inactive)
CCCc1cc(=O)oc2c3c(c4c(c12)OC(C)(C)CC4)OC(C)[C@H](C)[C@@H]3O (stereo not given in full) | 108% (inactive)
COc1ccc2[nH]c(O)c(C(=Nc3ccc(N(C)C(=O)CN4CCN(C)CC4)cc3)c3ccccc3)c2c1 | 58.1% (inactive)
Cc1ccc(-c2nc(C#N)c(S(=O)(=O)n3nc(C)cc3N)o2)cc1 | 57.7% (inactive)
CCOC(=O)NNc1cccc(Cl)c1 | 98.2% (inactive)
COCCn1c(Nc2ccc(C(=O)NO)cc2)nc2ccccc21 | 63.7% (inactive)
CCOC(=O)c1ccc(N=Cc2sc(=O)[nH]c2O)cc1 | 98.6% (inactive)
CC1=C(C/C=C(\C)CCC[C@H](C)CCC[C@H](C)CCCC(C)C)C(=O)c2ccccc2C1=O | 116% (inactive)
O=C1/C(=C/c2ccccc2Br)COc2ccc(O)cc21 | 69.1% (inactive)
CN1CCN(Cc2ccc(NC(=O)c3cncc(C#Cc4cnc5ccc(OCC6(C)COC6)nn45)c3)cc2C(F)(F)F)CC1 | -73.8% (active)
Nc1nc(N)c2c(n1)NC(c1ccc(C(F)(F)F)cc1)CC(c1ccc(Nc3nc(NCCO)nc(N4CCOCC4)n3)cc1)=N2 (stereo not given) | 68.3% (inactive)
CC(=O)CC/C=C(\C)[C@H](O)[C@H](C)C(=O)O[C@H]1C[C@H](C)C=C2C=C[C@@]3(C)O[C@@H](O)CC(=O)[C@]3(C)[C@H]21 | -65.4% (active)
